Measurements: PubChem BioAssay AID430 (Sanford-Burnham Center for Chemical Genomics, 2006)
In all, about 63,000 compounds went through this assay and about 1,100 (1.7%) were called active. Rule as the data show it: active = cytotoxicity above about 50%; inactive = the rest. The entries come from a sample that favours actives as a whole. Entries with a potency or affinity are not part of this list.

Assay: HPDE-C7 pancreatic duct cell viability loss – fluorescence, HTS (AID 430);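 also: cells exposed to compound for 48 hours before viability readout; 0% = vehicle and 100% = reference cytotoxic drug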
Settings: HPDE-C7 pancreatic duct cells viability, at 10 µM, stronger effect = higher value

Row | SMILES | cytotoxicity
1 | COc1ccccc1NC(=O)c1ccc(-c2ccccc2F)o1 | -0.2% (inactive)
2 | OC(CCN1CCCCC1)(c1ccccc1)C1CCCCC1 (stereo not drawn) | -15.8% (inactive)
3 | O=C(OCc1nc2ccccc2s1)C1CCN(C2=NS(=O)(=O)c3ccccc32)CC1 | 1.1% (inactive)
4 | O=S(=O)(Nc1ccc2c(c1)nc1n2CCN(Cc2ccccc2)C1)c1ccc(Cl)cc1 | 68.2% (active)
5 | COc1cccc(CN(Cc2cccnc2)S(=O)(=O)c2ccc(-n3cnnn3)c(C)c2)c1 | 4.5% (inactive)
6 | O=C(c1ccncc1)N1CCN(C(=O)c2cccs2)CC1 | -5.3% (inactive)
7 | Clc1ccccc1-c1nnn(Cc2ccc(-c3nn[nH]n3)cc2)n1 | -10.8% (inactive)
8 | CC1CN(C2CCCCC2)c2nc3c(c(=O)[nH]c(=O)n3C)n2C1 (stereo not drawn) | -2% (inactive)
9 | CCN(c1cccc(C(F)(F)F)c1)S(=O)(=O)c1ccc2c(c1)CCN2C(C)=O | 59.5% (active)
10 | c1ccc(-c2nc(NC3CC3)nc(-n3ccnc3)n2)cc1 | 9.6% (inactive)
11 | COc1ccccc1-c1nnc(NC(=O)c2ccccc2F)o1 | 4.8% (inactive)
12 | CS(=O)(=O)N1CCc2cc(C(=O)O)ccc21 | -2.9% (inactive)
13 | COc1ccc(S(=O)(=O)N(CC(N)=O)C2CCCCC2)cc1Cl | -13.6% (inactive)
14 | CCOc1ccccc1-n1nnnc1SCC(=O)Nc1cc2oc3ccccc3c2cc1OC | 43.6% (inactive)
15 | CCOC(=O)N1CCN(C(=O)C2CCC(C(=O)N3CCN(C(=O)OCC)CC3)CC2)CC1 (stereo not drawn) | -3.2% (inactive)
16 | CCNc1sc(C(=O)c2cccs2)c(N)c1-c1nc2ccccc2s1 | 73.7% (active)
17 | CCC(C)N(C(=O)COC(=O)c1cn(CC)c2nc(C)ccc2c1=O)C1CCS(=O)(=O)C1 (stereo not drawn) | -10.6% (inactive)
18 | O=C(Nc1nnc(-c2ccccc2Cl)o1)c1cccnc1 | 39.4% (inactive)
19 | Nc1ccc(-c2nc3ccc(-c4nc5ccccc5o4)cc3[nH]2)cc1 | 76.2% (active)
20 | COc1ccc2cc(CN(Cc3ccco3)Cc3nnnn3C3CCCCC3)c(=O)[nH]c2c1 | 23.1% (inactive)
21 | CCN(CC)C(=O)CSc1ncnc2c1nnn2-c1ccc(OC)cc1 | -17.1% (inactive)

Row | SMILES | cytotoxicity
22 | O=C(NCCOC(=O)c1ccc(Cl)c(S(=O)(=O)N2CCCCC2)c1)c1ccncc1 | -9.8% (inactive)
23 | CCc1ccccc1NC(=O)C(CC)Sc1nc2cc3c(cc2c(=O)n1Cc1ccco1)OCO3 (stereo not drawn) | 2.1% (inactive)
24 | COc1ccc(CCNC(=O)C2CCCN(S(=O)(=O)c3cccc4nonc34)C2)cc1OC (stereo not drawn) | -21.9% (inactive)
25 | CCOC(=O)c1ccc(NC(=O)CN2CCN(c3ccccc3)CC2)cc1 | 6% (inactive)
26 | O=C(Nc1nc(-c2cccnc2)cs1)c1ccc(S(=O)(=O)N2CCOCC2)cc1 | -18.5% (inactive)
27 | CNS(=O)(=O)c1ccc(NC(=O)C(CCSC)NC(N)=O)cc1 (stereo not drawn) | 0.9% (inactive)
28 | COc1cc(NC(=O)c2ccc(COc3ccccc3Br)o2)cc(OC)c1OC | 56.6% (active)
29 | O=C(Oc1cc(=O)oc2ccccc12)c1ccco1 | 14.1% (inactive)
30 | CC(C)CC(OC(=O)c1ccco1)C(=O)NC1CCCCC1 (stereo not drawn) | -5.1% (inactive)
31 | CC(C)C[C@H](NC(=O)OC(C)(C)C)c1nnc(SCc2cccc(F)c2)o1 | -12% (inactive)
32 | CCOC(=O)CCC(=O)Nc1ccc(S(=O)(=O)N2CCCC2)cc1 | -1.2% (inactive)
33 | Cc1cccc2cc(C#N)c(SCC(=O)N3CCC(C)CC3)nc12 | 8.5% (inactive)
34 | COc1ccc(OC)c(Nc2nc(-c3sc(C)nc3C)cs2)c1 | 7.9% (inactive)
35 | Cc1nn(CCCC(=O)N2CCc3ccccc3C2)c(=O)c2cc3sccc3n12 | -7.2% (inactive)
36 | O=C(NCc1ccc2c(c1)OCO2)c1cccc(Cl)c1 | -4.3% (inactive)
37 | CCOC(=O)C(C)Oc1cccc2c(=O)n(CC(=O)N3CCc4ccccc43)ccc12 (stereo not drawn) | -7.3% (inactive)
38 | Cc1cccc(S(=O)(=O)c2c(N)n(/N=C/c3cccnc3)c3nc4ccccc4nc23)c1 | 28.2% (inactive)
39 | COc1ccccc1C(=O)NCCn1cc(SCC(=O)Nc2nnc(C)s2)c2ccccc21 | -8% (inactive)
40 | c1ccc(-c2cc(-c3nc(-c4cccnc4)no3)c3ccccc3n2)cc1 | -11.7% (inactive)
41 | C=CCn1c2ccccc2c2nnc(SCN3C(=O)c4ccccc4C3=O)nc21 | 21.1% (inactive)
42 | O=C(Cn1cnc2ccccc2c1=O)OCC(=O)c1ccc2c(c1)OCCO2 | 3% (inactive)

Row | SMILES | cytotoxicity
43 | C=CCNC(=O)CCCCC(=O)NCC=C | -16.1% (inactive)
44 | COc1ccc(C(=O)CSc2nnc(-c3ccccn3)n2Cc2ccco2)cc1 | -5% (inactive)
45 | CCc1ccc(-c2nc(CN3CCC(C(=O)N4CCN(c5ccccn5)CC4)CC3)c(C)o2)cc1 | 26.2% (inactive)
46 | CCC1CCCCN1C(=O)CSc1nnc(-c2ccc(Cl)cc2)o1 (stereo not drawn) | 1.2% (inactive)
47 | Cc1nc(N)sc1-c1csc(Nc2ccccn2)n1 | -12.4% (inactive)
48 | Cc1ccc(O)c(Sc2cc(C)ccc2O)c1 | 52.6% (active)
49 | O=C1C(SC(F)(F)C(F)F)=C(C(F)(F)F)OC2C3C=CC(C3)C12 (stereo not drawn) | 3.6% (inactive)
50 | O=C(Nc1cccc(-c2nnc(-c3ccccc3)o2)c1)c1ccco1 | -6.9% (inactive)
51 | Cc1ccc(N2CCN(C(=O)c3ccccc3)CC2)c(C)c1 | -29.9% (inactive)
52 | CCOCCCNC(=O)CSc1ccccc1 | -13.6% (inactive)
53 | COc1ccc2nc3c(cc2c1)c(NC(=O)c1cccs1)nn3CC(C)C | 50.8% (active)
54 | Cc1c(NC(=O)c2ccc(=O)oc2)c(=O)n(-c2ccccc2)n1C | -6.7% (inactive)
55 | CCC(c1nnnn1C1CCCC1)N(Cc1cccs1)Cc1cc2cc(C)ccc2[nH]c1=O (stereo not drawn) | 56.4% (active)
56 | COc1ccc(C(=O)CSc2nnc(-c3ccccc3)o2)cc1 | -13.3% (inactive)
57 | COC(=O)Nc1nc2ccc(Sc3ccccc3)cc2[nH]1 | 60.6% (active)
58 | Cc1c(C(=O)OCCOC(C)C)[nH]c2c1C(=O)CC(C)(C)C2 | -12% (inactive)
59 | CCCCOCCCNC(=O)Cc1cccs1 | -16.7% (inactive)
60 | c1ccc(Nc2c3c(nc4ncnn24)CCC3)cc1 | -24.1% (inactive)
61 | CCOc1ccc(C2CC(=O)c3c([nH]c(C(=O)OC)c3C)C2)cc1OC (stereo not drawn) | 2.6% (inactive)
62 | O=C(CCNS(=O)(=O)c1cccs1)Nc1ccccc1F | -34.3% (inactive)
63 | COc1c(Cl)cc(Cl)cc1/C=N/n1cnnc1 | -1.3% (inactive)
